# Results from PubChem BioAssay AID623868 (Vanderbilt High Throughput Screening Facility, 2012).
# Among all 2,100 compounds or so, about 760 (36%) were called active. These entries were drawn from the full list. Unmarked numbers belong to inactive results.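 How the source made its calls: active means thallium-flux fluorescence traces judged by eye to show enhanced or reduced glutamate response, manual score 1 or -1, so both directions (some results past the limit were not filed as active); inactive means the rest, including fluorescent or raised-baseline compounds.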
# Assay: thallium influx changes without GIRK channels – cell-based, HEK-293 rmGlu8, no GIRK, thallium flux, counter-screen for GIRK activator project, confirmation (AID 623868);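 further: extra codes mark interference with 3 for fluorescent and 4 for baseline rise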
# Settings: thallium flux fluorescence, at 10 µM, actives lie on both sides, codes: 1 enhancer, -1 blocker, 0 none, thallium stimulus containing EC20 glutamate
row,Structure (SMILES),manual score
1,CCCN(CCC)C(=O)CSc1nc2ccccc2c(=O)n1C1CCCC1,-1 (active)
2,O=C(c1ccc2nccnc2c1)N1CCN(Cc2ccc3c(c2)OCO3)CC1,0
3,COCC(=O)/C=C1\Sc2ccccc2N1C,0
4,CCc1ccc(C(=O)OCC(=O)Nc2cccc(S(=O)(=O)NC3=NCCCCC3)c2)cc1,0
5,Oc1ccc2ccc3cccc[n+]3c2c1,3
6,CCCCn1c(O)c(N=Nc2ccccn2)c2ccccc21,1 (active)
7,Cc1cccc(C)c1NC(=S)NC(=O)CCc1ccccc1,1 (active)
8,O=C(O)C1C2C=CC(C2)C1C(=O)NCCc1cccc(Cl)c1 (centres undefined),0
9,CCc1ccc(/C=c2\s/c(=C\C(=O)C(C)(C)C)[nH]c2=O)cc1,0
10,Cc1ccc(C2c3c(oc4ccc(Cl)cc4c3=O)C(=O)N2CCCN2CCOCC2)o1 (centres undefined),1 (active)
11,Cc1ccc(C)c(-n2nnnc2SCC(=O)Nc2cccc(-c3nnc4n3CCCCC4)c2)c1,3
12,Cc1ccn2c(NC3CCCCC3)c(C(C)C)nc2c1,0
13,O=S(=O)(Nc1cc(Sc2cccc3cccnc23)c(O)c2ccccc12)c1ccc(F)cc1,0
14,O=C(Oc1c(Cl)cc(Cl)c2cccnc12)c1cccc([N+](=O)[O-])c1,1 (active)
15,CC1(C)CC2CC(C)(CN2c2ncnc3ccccc23)C1 (centres undefined),0
16,O=C(NC(=S)NC1CCCCCC1)c1cncc(Br)c1,1 (active)
17,Cc1ccccc1Cn1c(-c2cncs2)nc2ccccc21,0
18,CCCCn1c(-c2csc3c2CCC(C)C3)n[nH]c1=S (centres undefined),1 (active)
19,CCOC(=O)CSc1cc(CSc2ccccc2)nc(-c2ccccc2)n1,0
20,CN(C(=O)CSC1=Nc2ccccc2C2=NC(c3ccccc3)C(=O)N12)C1CCCCC1 (centres undefined),-1 (active)
21,CC1=NN(/C(=N\c2nnc(C)s2)Nc2ccccc2)[C@H](c2cccc3ccccc23)S1,1.5
22,COc1cccc(NC(=S)N/N=C2/CCCCc3ccccc32)c1,1 (active)
23,N#CCSc1nc2ccc(N3CCOCC3)cc2c(=O)n1CCc1ccccc1,0

row,Structure (SMILES),manual score
1,CCc1ccccc1N(C)C(=O)CCc1nc(-c2ccc(C)cc2)no1,0
2,CCOc1cc2[nH]c(=S)n(C(C)C)c(=O)c2cc1OCC,1 (active)
3,COc1cc(NC(=O)Cn2nnc(-c3ccccc3N)n2)cc(OC)c1,0
4,Cc1ccc(C)c(NC(=S)NNC(=O)c2csc3c2CCCC3)c1,1 (active)
5,Cc1ncoc1C(=O)Nc1ccc(Oc2ccccc2)cc1,0
6,Cc1ccccc1C(=O)NC(=S)NCCc1ccccc1,0
7,CCOc1ccccc1-c1c2cc(O)c(=O)cc-2oc2cc(O)c(O)cc12,0
8,NS(=O)(=O)c1ccc(CCNC2CC(=O)N(Cc3ccccc3)C2=O)cc1 (centres undefined),0
9,COc1ccc(-c2ccnc3nc(Sc4ncc(C(F)(F)F)cc4Cl)nn23)cc1,0
10,Cn1c(NC(=O)Cc2ccc(F)cc2)cc(=O)n(C)c1=O,0
11,CCOC(=O)CSc1cccc2cccnc12,1 (active)
12,Fc1cc(F)c2nc(Nc3nc4c(F)cccc4s3)sc2c1,1 (active)
13,CCOC(=O)C1=NN(C(=O)c2ccc(C)cc2)C(O)(c2ccc(Cl)cc2)C1 (centres undefined),1 (active)
14,CCC(CC)c1nnc(NC(=O)C2COc3ccccc3O2)s1 (centres undefined),0
15,CCC(=O)N1CCN(c2ccccc2NC(=O)COc2cccc(C)c2)CC1,-1 (active)
16,S=c1[nH]nc(-c2ccccn2)n1/N=C/c1ccc(Br)s1,1 (active)
17,COc1ccc(/C=C2\C(=O)NC(=S)N2C(=O)c2ccc(F)cc2)cc1,1 (active)
18,CN(c1ccccc1)S(=O)(=O)c1ccc(NC(=S)NC(=O)c2ccccc2)cc1,0
19,COc1cc(OC)cc(C(=O)NC(=S)N2CCN(c3ccc(C(F)(F)F)cc3[N+](=O)[O-])CC2)c1,1 (active)
20,C=C(C)CNC(=S)N/N=C(\C)c1ccc(Cl)s1,1 (active)
21,Cc1cc(/C=c2/sc3nc4ccccc4n3c2=O)c(C)n1-c1ccccn1,0
22,COC(=O)c1nc(NC(C)=O)n[nH]1,0
23,COc1ccc(CCNC(=O)CSc2nnc(-c3ccc(F)cc3)c3ccccc23)cc1OC,-1 (active)

row,Structure (SMILES),manual score
1,CC(C)(C)CC(=O)Nc1ccc(C(N)=O)cc1,0
2,CC(C)c1nc(=S)c2ccccc2[nH]1,1 (active)
3,Cc1c(C(=O)NC(=S)Nc2ccccc2N2CCCC2)cccc1[N+](=O)[O-],1 (active)
4,COC(=O)Nc1nnc(Cc2ccc(Cl)cc2)s1,0
5,CC(C)(C)c1csc(NC(=O)c2ccc3nccnc3c2)n1,0
6,COC(=O)c1ccc2c(=O)n(CC3CCCO3)c(=S)[nH]c2c1 (centres undefined),1 (active)
7,CCOC(=O)C1=C(C)N=C2SCCC(=O)N2C1c1sccc1C (centres undefined),-1 (active)
8,NC(=O)CSc1ncnc2c1cnn2Cc1ccccc1,0
9,Cc1cccc(-n2ncc3c(NCCc4ccc(S(N)(=O)=O)cc4)ncnc32)c1,0
10,Cc1ccc2c(CC(=O)NC3CCCc4ccccc43)coc2c1 (centres undefined),0
11,CCN(CC)CCN1C(=O)c2oc3ccccc3c(=O)c2C1c1ccccc1 (centres undefined),0.5
12,O=C(CNC(=S)NC(=O)c1cccs1)c1ccccc1,1 (active)
13,O=C(NNC(=S)Nc1cccc(C(F)(F)F)c1)c1cccc(Cl)c1,0
14,COc1ccc(Nc2nc(N)nc(CSc3nnc(C)s3)n2)cc1,0
15,COc1ccccc1OCC(O)Cn1c(=N)n(Cc2ccccc2)c2ccccc21 (centres undefined),0
16,O=c1[nH]c2ccc(Cl)cc2c(=O)n1Cc1ccco1,0
17,O=C(NC(=S)Nc1ccc(N2CCOCC2)cc1)c1cccc(Cl)c1,1 (active)
18,O=C(Cc1csc(Nc2nc(=S)[nH]c3ccccc23)n1)NCc1cccc(Cl)c1,1 (active)
19,CCCCn1c(SCC(=O)/C(C#N)=C(\C)N)nc2ccccc2c1=O,1 (active)
20,CN1C(=O)C2(C(C#N)=C(N)N(c3cc(Cl)cc(Cl)c3)C3=C2C(=O)CCC3)c2ccccc21 (centres undefined),-1 (active)
21,O=C(NNc1nc2ccccc2nc1C(F)(F)F)c1ccccc1,1 (active)
22,O=C(CSc1nc(-c2ccccc2)cc(=O)[nH]1)N1CCc2ccccc21,0
23,Cc1ccc(C(=O)CC(=O)COc2ccc(Cl)cc2C)cc1,1 (active)

row,Structure (SMILES),manual score
1,CCNC(=S)N/N=C(\C)c1ccc(Cl)s1,1 (active)
2,Nc1nc2n(n1)C(c1cccs1)CC(c1ccc(F)cc1)N2 (centres undefined),0
3,CS(=O)(=O)c1ccc2nc(NC(=O)Nc3ccc(Cl)c(Cl)c3)sc2c1,0
4,COc1c(Cl)cc(Cl)cc1CNCCNCC(C)O (centres undefined),0
5,CN1C2C=C3C(C#N)=C(N)C(C#N)(C#N)[C@@H](c4ccsc4)[C@@H]3C1CC2 (some centres undefined),0
6,O=c1c2c3c(sc2nc2n1CCCCC2)CCCCC3,0
7,O=C(NC(=S)Nc1ccccc1N1CCCCC1)c1ccco1,0
8,CC(C)(C)NC(=O)C(=O)NNC(=O)c1ccc(C(C)(C)C)cc1,1 (active)
9,O=C(CC(=O)c1ccccc1O)c1ccc(F)cc1,1 (active)
10,O=C(c1ccc(-c2ccccc2)cc1)N1CCN(c2ncccn2)CC1,0
11,CN(C)Cc1c(O)ccc2occ(C(O)c3ccccc3)c12 (centres undefined),0
12,Cc1ccc(NC(=O)Cn2cccc2)cc1Cl,0
13,CCC(=O)c1ccc(N2CCN(C(=O)c3cc([N+](=O)[O-])ccc3N3CCN(C)CC3)CC2)c(F)c1,0
14,Cn1c(SCC(=O)N2c3ccccc3CCc3ccccc32)nnc1-c1ccc(O)cc1,0
15,CCc1nc(N2CCOCC2)c(C#N)c2c1CCCC2,0
16,CCc1ccc2c(c1)C1(NN=C(c3cccc4ccccc34)S1)C(=O)N2 (centres undefined),0
17,O=C(CC(O)(C(F)(F)F)C(F)(F)F)Nc1ccc(Cl)c(Cl)c1,0
18,CC(=O)c1cccc(NC(=S)NC(=O)c2cccc(Cl)c2)c1,1 (active)
19,CNC(=S)N/N=C(\C)c1ccc(Cl)s1,1 (active)
20,CCOc1ccc2nc(/N=C/c3c(C)[nH]n(-c4ccc(C)cc4)c3=O)sc2c1,1 (active)
21,C=CCOc1cccc(C2/C(=C(/O)c3ccc(C)cc3)C(=O)C(=O)N2CCN2CCOCC2)c1 (centres undefined),0
22,CCSc1nnc(NC(=O)NC(CC)(C(F)(F)F)C(F)(F)F)s1,0
23,C=CCOc1cccc(C2C(C(=O)c3ccc(C)o3)=C(O)C(=O)N2c2nccs2)c1 (centres undefined),3

row,Structure (SMILES),manual score
1,CCCn1nnnc1NC(=O)c1ccc2ccccc2c1,1 (active)
2,c1cc2c(cc1C1=Nn3c(nnc3C3CCCCC3)SC1)OCO2,-1 (active)
3,CSC1=N/C(=C\c2ccc(Br)o2)C(=O)S1,0
4,CSc1ccccc1NC(=O)Nc1ccccc1,0
5,COc1ccc(OC)c(S(=O)(=O)N(C)CC(=O)N2CCN(c3ccccc3F)CC2)c1,0
6,C=CCn1c(O)c(N=NC(=O)OC(C)(C)C)c2ccccc21,1 (active)
7,CCNC(=S)NNC(=O)c1cccn(Cc2ccc(Cl)cc2)c1=O,0
8,C=CCn1c(SCC(=O)Nc2sc(C)c(C)c2C(=O)OCC)nnc1-c1sc(N)nc1C,-1 (active)
9,CCc1ccc(-c2nc(CN3CCC(C(=O)NCc4ccco4)CC3)c(C)o2)cc1,0
10,O=C(NC(=S)NCCc1ccccc1)c1ccco1,1 (active)
11,C=CCN1CCN(C(c2ccc(Cl)cc2)c2nnnn2CCc2ccc(OC)c(OC)c2)CC1 (centres undefined),0.5
12,COc1ccc(-c2nnc(NC(=O)c3ccc(S(=O)(=O)N4COCC4(C)C)cc3)o2)cc1,1 (active)
13,O=C(C1CCN(c2ncnc3c2sc2cccc(F)c23)CC1)N1CCOCC1,-0.5
14,Cc1ccc(CC(=O)N2CCN(c3cccc(C(F)(F)F)c3)CC2)cc1,0
15,O=C(Nc1cccc(-c2nnc(-c3ccccc3)o2)c1)C1CCCO1 (centres undefined),0
16,O=C1C(Cl)=C(N2CCOCC2)C(=O)N1c1cccc(Cl)c1,0
17,CCCCc1ccc(NC(=S)Nc2ccc(Cl)c(S(=O)(=O)N(C)C)c2)cc1,0
18,S=C(Nc1cccc(Cl)c1)Nc1ccccc1Oc1ccccc1,0
19,COc1ccc(NC(=S)NC(NC(=O)/C=C/c2ccccc2)C(Cl)(Cl)Cl)cc1 (centres undefined),0
20,S=C(NCc1cccs1)Nc1cccc(Cl)c1,0
21,CCOC(=O)C1=C(C)NC2=C(C(=O)C(C(=O)OCC)C(c3ccccc3OC)C2)C1c1ccccn1 (centres undefined),0
22,CCN(CC)c1ccc(/C=C2/C(=O)c3ccc(C(=O)O)cc3C2=O)cc1,3
